# The full list was thinned out, with hits kept by preference.
# Menin-MLL FL inh: displaces fluorescein MLL peptide from human menin; Fluorescence polarization, fluorescein-MLL peptide displacement from menin; FP activity change, % at 61.4 µM; 290,000 tested, under 10 active; AID 1766; active = well fitted curve in the direction sought with a large enough effect in the polarisation, not every such curve was filed as active; inconclusive = small, poorly fitted or top-dose-only effect, or effect the other way, or a change in a side signal; inactive = no such curve, though single readings can be large or run the other way; the % refers to the polarisation
# CXXC DNA block: inhibitors of human MLL CXXC domain-DNA interaction; Q03164; MLL-CXXC / FITC-HOXA9 DNA fluorescence polarization; Potency, µM (titrated, usually from 115 µM), actives largely listed as inhibitors; hit rate 0.037% among 290,000; active = well fitted inhibition curve with a large enough effect in the polarisation, with a control signal flat, not every such curve was filed as active; inconclusive = small, poorly fitted or top-dose-only effect, or effect the other way, or a change in a side signal; inactive = no such curve, though single readings can be large or run the other way; the % refers to the polarisation
#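 Fluorescence polarization: 7 uM MLL-CXXC (stock) preincubated 5 min with compounds, then 50 nM fluorescein-HOX-A9 DNA (stock) added; 30 min ambient. Buffer 50 mM Tris-HCl pH 7.5, 50 mM NaCl, 1 mM DTT, 0.05% BSA.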
# ClpP mod: qHTS Assay for Activators of ClpP; hit rate 1.9% among 340,000; purified B. subtilis ClpP, FRET peptide cleavage, 20 min; Potency, µM (titrated, usually from 57.5 µM); active = well fitted falling curve with a large enough effect; inconclusive = small, poorly fitted or top-dose-only effect; inactive = no such curve, though single readings can be large or run the other way; also: the source files actives as falling curves though it sought activators and does not explain the sign; nearly all actives have a fitted effect of over 65% in size
#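 Buffer: 100 mM Tris/HCl pH8, 100 mM KCl, 0.05% low protease BSA, 2.5% glycerol, 0.01% Tween-20. ClpP 10 microg/mL final; 20 min RT; delta FRET normalized to ADEP and DMSO controls.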
# p53 reactivation: re-activators of mutant p53 | hit rate 0.063% among 320,000 | H1299 p53-A138V BP100-luciferase reporter, luminescence, 24 h | AID 504706 | Potency, µM (highest dose often 92.2 µM), most hits filed as activators; active = well fitted activation curve with a large enough effect; inconclusive = small, poorly fitted or top-dose-only effect; inactive = no such curve, though single readings can be large or run the other way; also: nearly all actives have a fitted effect of over 45% in size
#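 H1299 (p53-null), stable ts p53-A138V + BP100-Luc; 1000 cells/well, Opti-MEM/10% FBS; cpd 4 pt, 1:5; 24 h, 37 deg C, 5% CO2; detection reagent 10 min RT; luminescence.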
# Menin-MLL TR inh: displaces Texas Red mutant MLL peptide from human menin; hit rate 0.23% among 270,000; Menin + Texas Red MLL mutant peptide, fluorescence polarization; Potency, µM (doses to about 61.6 µM), hits mostly inhibitors; AID 1768; O00255; active = well fitted inhibition curve with a large enough effect in the polarisation, with a control signal flat, not every such curve was filed as active; inconclusive = small, poorly fitted or top-dose-only effect, or effect the other way, or a change in a side signal; inactive = no such curve, though single readings can be large or run the other way; the % refers to the polarisation
# Target sequence (O00255 whole entry, looked up): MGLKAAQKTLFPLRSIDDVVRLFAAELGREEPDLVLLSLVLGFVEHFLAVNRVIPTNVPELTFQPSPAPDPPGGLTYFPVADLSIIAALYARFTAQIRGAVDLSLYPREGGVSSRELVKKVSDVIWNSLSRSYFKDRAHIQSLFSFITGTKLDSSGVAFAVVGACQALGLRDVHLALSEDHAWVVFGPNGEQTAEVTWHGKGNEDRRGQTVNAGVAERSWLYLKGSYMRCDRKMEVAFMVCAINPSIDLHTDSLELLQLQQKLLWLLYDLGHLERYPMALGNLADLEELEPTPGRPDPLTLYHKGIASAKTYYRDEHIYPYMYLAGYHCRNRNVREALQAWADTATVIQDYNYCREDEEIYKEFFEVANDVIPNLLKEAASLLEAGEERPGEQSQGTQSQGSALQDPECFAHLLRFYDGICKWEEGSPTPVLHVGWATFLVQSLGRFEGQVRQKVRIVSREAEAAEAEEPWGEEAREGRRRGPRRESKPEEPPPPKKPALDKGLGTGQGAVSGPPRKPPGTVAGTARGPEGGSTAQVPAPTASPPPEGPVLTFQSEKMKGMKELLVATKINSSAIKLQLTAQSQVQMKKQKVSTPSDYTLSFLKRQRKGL
# Hits are given with their value; n = inactive; u = inconclusive; x = no result shown; [ ] = another dose, or the depositor's remark.
SMILES,Menin-MLL FL inh,CXXC DNA block,ClpP mod,p53 reactivation,Menin-MLL TR inh
CC[N+]1(CC(=O)c2ccc(Cl)cc2)CCCCC1,x,x,n,x,x
COc1ccccc1N1C(=O)C2CCC(c3ccccc3)CC2C1=O (stereo not given),n,n,n,n,n
CSc1nc2nc(C(F)(F)F)cc(-c3ccccc3)n2n1,n,n,32µM,n,n
CCCCN(C(=O)C1CC(=O)N(CCc2ccc(OC)c(OC)c2)C1)c1c(N)n(CCCC)c(=O)[nH]c1=O (stereo not given),x,x,x,n,x
O=C(C[n+]1cccc2cc(Cl)ccc21)c1ccc2c(c1)CCCC2,x,x,n,x,x
CC1CC2(CCCCC2)Nc2c1ccc1ccccc21 (stereo not given),n,n,17.8µM,u,n
Cc1cccc2c(/C=C/c3ccc(N(C)C)cc3)ccnc12,x,x,n,x,x
OCCCCNc1cccc2ccccc12,n,n,16µM,n,n
O=[N+]([O-])c1ccc2c(c1)C=C/C2=C\c1ccccc1,x,x,n,x,x
Cc1ccccc1-c1nc(CN2CCC(C(=O)NCc3ccc(F)cc3)CC2)c(C)o1,x,x,n,x,x
CCOC(=O)c1noc2ncnc(Nc3ccc(C)c(F)c3)c12,x,x,n,x,x
Nc1[nH]c(=S)[nH]c(=O)c1N,x,x,n,x,x
CN(C)c1cc2c3ccccc3ccc2c2ccccc12,x,x,n,x,x
O=C1CC2(CCN(C(=O)COc3ccccc3)CC2)Oc2ccccc21,x,x,x,n,x
CNc1ccccc1C(=O)OC(C)C(=O)Nc1ccc(S(=O)(=O)N2CCCC2)cc1 (stereo not given),x,u,28µM,n,x
Cc1cc(C)c(S(=O)(=O)N2CCCCC2CCNC(=O)C(=O)NCc2ccco2)c(C)c1 (stereo not given),x,x,14.1µM,n,x
CCOC(=O)N1CCN(C(=O)c2cn(C)c(=O)c3c2c2ccccc2n3C)CC1,n,n,14µM,n,n
CCOc1ccc2oc(-c3ccccc3)c(C(=O)N(C)C)c2c1,n,n,25µM,n,n
O=C(Nc1nccs1)[C@@H]1CC=C[C@@H]2CCN(Cc3ccc(Cl)c(Cl)c3)C(=O)[C@@H]21,x,x,n,x,x
O=C(Nc1ccc(O)c(-c2nc3ccccc3s2)c1)c1cccs1,n,n,28.2µM,n,u
CCOC(=O)c1nn(-c2ccccc2C)c2nc(-c3ccc(Cl)cc3)c(C#N)c(=O)n12,n,n,32µM,n,x
CC(=O)c1ccccc1OCCOCCOCCOc1ccccc1C(C)=O,n,n,0.89µM,n,n
O=C(O)COc1ccc2nsnc2c1Cl,n,n,14µM,n,n
COc1cc2c(cc1OC)-c1nnc(-c3ccco3)n1C1(CCCC1)C2,n,n,32µM,n,n
COC(=O)C1=CN(Cc2cccs2)C=C(C(=O)OC)C1c1cccc(OC)c1OC,n,n,32µM,n,u
SMILES,Menin-MLL FL inh,CXXC DNA block,ClpP mod,p53 reactivation,Menin-MLL TR inh
COc1cccc2c1cc1c(=O)n(CC(=O)NC3CCCCC3)nc(C)n12,x,n,32µM,n,x
COc1ccc(-c2nc3ccccc3o2)cc1NC(=O)c1ccc(Br)o1,n,n,22µM,n,n
CC1(C(=O)N(CC(=O)NC2CCCC2)Cc2ccccc2)CC(=O)N=C2C=CC=CN21 (stereo not given),n,n,x,n,n
O=C(NCCN1CCCCC1)c1cc2ccccc2[nH]1,n,n,18µM,n,n
Cc1ccc(NC(=O)CN(C)C(=O)C(C)OC(=O)c2ccccc2NCCO)cc1 (stereo not given),x,x,25.1µM,n,x
O=C(Cn1c(-c2cccs2)cc2cc(F)ccc21)NCCc1ccc(Cl)cc1,x,x,n,x,x
Cc1cc(N2CCN(C)CC2)nc2ccc(NC(=O)CCC(=O)NCc3ccco3)cc12,n,n,22µM,n,n
O=C1C(Cl)=C(N2CCCCCC2)C(=O)N1c1ccc(Cl)cc1,u,n,n,n,n
COc1ccc(-c2nnc(Nc3nc4c(OC)cccc4s3)o2)c(OC)c1,n,n,16µM,u,n
CC(NC(=O)COc1cccc(Br)c1)C(=O)O (stereo not given),n,n,28µM,n,n
O=C(Cn1c(=O)oc2cc(S(=O)(=O)N3CCCC3)ccc21)Nc1ccc(C(F)(F)F)cc1,n,n,n,n,25µM
O=C(NCc1ccco1)c1cc2nc(-c3cccs3)cc(C(F)(F)F)n2n1,n,n,35µM,n,n
C/C(=N\O)c1ccc2c3c([nH]c2c1)CCCC3,u,n,16µM,u,n
COCO[C@H]([C@@H](C)C=C(Br)Br)[C@@H](C)COCc1ccc(OC)cc1,n,x,x,x,n
Cc1cc(C)c(S(=O)(=O)N2CCN(C(=O)CN3C(=O)NC4(CCCC4)C3=O)CC2)c(C)c1,x,n,35µM,n,x
CCCCOc1ccc(C(=O)NCC(=O)NCc2ccncc2)cc1,x,x,32µM,n,x
CCCN1CNc2c(c(=O)[nH]c(=S)n2CCc2c(OC)cccc2OC)C1,x,x,n,x,x
CCCCC(=O)OCc1nc2ccccc2s1,n,n,16µM,u,n
Cc1ccc(Cn2c(/C=C/c3ccco3)nc3ccccc32)cc1,n,n,28µM,u,u
CCN(CC)c1ccc(/C=N/NC(=O)c2ccco2)c(O)c1,u,n,n,u,x
CCOC(=O)C1CCN(c2ncnc3c2[nH]c2cccc(OC)c23)CC1,n,n,n,n,n
COc1ccc(CCC(=O)NCc2ccc3c(c2)CCN3C(=O)c2cccc(C)c2)cc1,x,x,n,x,x
CC1CC(C)CN(C(=O)COC(=O)c2cc3ccccc3oc2=O)C1 (stereo not given),x,x,35µM,u,x
Cc1cccn2c(=O)c3cc(C(=O)O)n(C)c3nc12,n,n,32µM,n,n
COC(=O)C1=CN(C2CC2)C=C(C(=O)OC)C1c1ccccc1OC,n,n,32µM,n,n
COc1ccc(CC(=O)NNC(=O)c2cc(Cl)ccc2OC)cc1,x,x,28µM,n,x
O=C(NCCCCCCNC(=O)ON=C1CCCCC1)ON=C1CCCCC1,n,x,x,x,u
CSc1ccc(CCNC(=O)c2cc(C)nn2-c2ccccc2)cc1,n,n,n,n,x
COC(=O)c1sc(-c2ccccc2)cc1NC(=O)Nc1ccccc1Cl,x,x,n,x,x
C=C1C=C(C)n2ncc(C(=O)NCCCCCC)c2N1,x,x,n,x,x
